The text below walks through data of PubChem BioAssay (EPA / NIEHS).

In experiment [1] the target is Luciferin 4-monooxygenase (Photinus pyralis) (UniProt P08659). Put plainly: CCTE_Simmons_QuantiLum_inhib_2: CCTE's Firefly Luciferase Inhibition Assay, Simmons Lab (AID 2283767).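 As to AC50: potency for inhibitors that lower luciferase luminescence relative to DMSO.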 An outline of the steps:
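First, 5 ng purified luciferase in phosphate buffer with BSA is dispensed per well. Next, test chemicals (5 nM to 87.5 uM final, 0.5% DMSO) are added and incubated 30 min at 37C in darkness. Finally, luciferin reagent is injected and luminescence read kinetically.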

The nature of experiment [2]: ACEA_AR_agonist_AUC_viability: ACEA Biosciences xCELLigence Real-Time Cell Analysis on Androgen Receptor Agonism for Viability (AID 2283775).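 As to AC50: viability read 80 hours after compound addition.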 The method, boiled down:
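22Rv1 cells; impedance growth kinetics; 8-pt 1:4 dilutions from 100 uM top final, ≤0.5% DMSO; n = 2; 80 h read; AUC viability, loss-of-signal vs DMSO.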

Experiment [3] is described as follows: ACEA_AR_antagonist_AUC_viability: ACEA Biosciences xCELLigence Real-Time Cell Analysis on Androgen Receptor Antagonism for Viability (AID 2283776).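 Also: 22Rv1 human prostate cancer cells growing on impedance electrode plates; area under impedance growth curve at 80 h after dosing as viability; hits lower the growth signal relative to DMSO meaning cytotoxicity.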 An outline of the steps:
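Viability endpoint from label-free cell-index monitoring: 22Rv1 cultures treated with an eight-point 1:4 dilution series starting at 100 uM final, AUC at 80 h fitted against DMSO.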

Experiment [4] in a line: ArunA_NOG_NeuriteLength: ArunA Biomedical's Neurite Outgrowth (NOG) Assay for Neurite Length (AID 2283757). An outline of the steps:
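Total neurite length per neuron, from traced βIII-tubulin-labelled processes longer than 10 um on viable Hoechst-gated cells, was scored as decrease from DMSO. Cells were hESC (H9)-derived neurons given 48 h chemical exposure immediately after seeding.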

A short description of experiment [5]: ArunA_NOG_NeuritesPerNeuron: ArunA Biomedical's Neurite Outgrowth (NOG) Assay for Neurites Per Neuron (AID 2283758). An outline of the steps:
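Differentiated human H9-derived neurons exposed to chemicals for 48 h from seeding, then stained with Hoechst and βIII-tubulin/DyLight 488. Automated imaging counted neurites (processes >10 um) per valid neuron; loss of signal versus DMSO scored.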

Experiment [6] is described as follows: ArunA_NOG_BranchPointsPerNeurite: ArunA Biomedical's Neurite Outgrowth (NOG) Assay for Branch Points Per Neurite (AID 2283759). An outline of the steps:
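Automated image analysis traced neurites (processes >10 um) from valid cell bodies after Hoechst and βIII-tubulin staining. hNN cells from H9 embryonic stem cells, 48 h exposure. Fitted bidirectionally against DMSO.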

Experiment [7] in a line: STM_H9_NormalizedViability: Cytotoxicity Assessment at 120 hours in the Stemina devTOX quickPredict H9 human embryonic stem cell (hESC)-based Assay (AID 2283784). The method, boiled down: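 Viability of the cell layer was taken from live-cell protease cleavage of a fluorogenic substrate after compound exposure of undifferentiated H9 stem cells, with replenishment each 24h. Fluorescence was normalized to vehicle (0.1% DMSO).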

The nature of experiment [8]: ACEA_ER_AUC_viability: ACEA Biosciences xCELLigence Real-Time Cell Analysis on Estrogen Receptor Agonism for Viability (AID 2283782).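 Also: hit means loss of impedance signal meaning reduced cell growth or viability.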 The method, boiled down:
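Read-out: real-time electrical impedance (RT-CES) area under curve, loss of signal taken as reduced viability, normalized to DMSO baseline. T-47D cells, charcoal-stripped serum medium, compounds up to 100 uM final, continuous exposure, 80 h.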

The target of experiment [9] is AR (gene 367) (UniProt P10275). Put plainly: ACEA_AR_agonist_80hr: ACEA Biosciences xCELLigence Real-Time Cell Analysis on Androgen Receptor Agonism for Proliferation (AID 2283783).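 Also: hits increase impedance growth signal above DMSO baseline.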 An outline of the steps: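 Impedance (RT-CES) growth signal at 80 h post-dose; 22Rv1 cells, 8-pt 1:4 series, top 100 uM final, DMSO ≤0.5%; duplicate plates; gain-of-signal fit relative to DMSO baseline.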
Chain of AR (gene 367) (P10275 whole entry, looked up): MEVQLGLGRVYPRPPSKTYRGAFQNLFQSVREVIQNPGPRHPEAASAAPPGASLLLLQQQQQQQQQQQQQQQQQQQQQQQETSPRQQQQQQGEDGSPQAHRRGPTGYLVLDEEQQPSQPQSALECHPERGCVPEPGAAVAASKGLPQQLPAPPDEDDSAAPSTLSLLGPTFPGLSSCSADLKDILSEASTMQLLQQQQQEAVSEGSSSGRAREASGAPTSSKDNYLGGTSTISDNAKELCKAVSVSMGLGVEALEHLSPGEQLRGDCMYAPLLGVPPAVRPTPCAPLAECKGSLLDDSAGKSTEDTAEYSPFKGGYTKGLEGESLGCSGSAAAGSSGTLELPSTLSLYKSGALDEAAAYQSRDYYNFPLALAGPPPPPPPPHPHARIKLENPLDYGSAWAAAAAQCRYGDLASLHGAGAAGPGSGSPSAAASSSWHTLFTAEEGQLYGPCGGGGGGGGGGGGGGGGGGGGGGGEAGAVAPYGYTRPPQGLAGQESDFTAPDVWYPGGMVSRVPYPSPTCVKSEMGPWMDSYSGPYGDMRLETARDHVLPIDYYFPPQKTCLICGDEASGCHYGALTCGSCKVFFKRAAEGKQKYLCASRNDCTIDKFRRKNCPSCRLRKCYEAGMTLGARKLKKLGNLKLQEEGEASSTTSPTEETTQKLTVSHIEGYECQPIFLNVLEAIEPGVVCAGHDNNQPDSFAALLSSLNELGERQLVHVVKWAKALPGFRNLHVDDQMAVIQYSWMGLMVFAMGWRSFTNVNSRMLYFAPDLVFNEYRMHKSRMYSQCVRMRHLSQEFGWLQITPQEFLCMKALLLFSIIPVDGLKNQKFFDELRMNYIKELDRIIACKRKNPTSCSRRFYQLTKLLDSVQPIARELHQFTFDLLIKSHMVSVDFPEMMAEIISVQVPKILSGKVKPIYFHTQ

Broadly, the AC50 is the midpoint of the concentration-response curve, whichever way the signal moves.

Results filed as inconclusive are left out. Calls of active or inactive are those of the source. The calls were made as follows: active = hit-call score of the fitted dose curve at least 0.9, where 1 is the maximum; inconclusive = response in the unintended direction; inactive = score below 0.9.

Chain of Luciferin 4-monooxygenase (Photinus pyralis) (P08659 whole entry, looked up): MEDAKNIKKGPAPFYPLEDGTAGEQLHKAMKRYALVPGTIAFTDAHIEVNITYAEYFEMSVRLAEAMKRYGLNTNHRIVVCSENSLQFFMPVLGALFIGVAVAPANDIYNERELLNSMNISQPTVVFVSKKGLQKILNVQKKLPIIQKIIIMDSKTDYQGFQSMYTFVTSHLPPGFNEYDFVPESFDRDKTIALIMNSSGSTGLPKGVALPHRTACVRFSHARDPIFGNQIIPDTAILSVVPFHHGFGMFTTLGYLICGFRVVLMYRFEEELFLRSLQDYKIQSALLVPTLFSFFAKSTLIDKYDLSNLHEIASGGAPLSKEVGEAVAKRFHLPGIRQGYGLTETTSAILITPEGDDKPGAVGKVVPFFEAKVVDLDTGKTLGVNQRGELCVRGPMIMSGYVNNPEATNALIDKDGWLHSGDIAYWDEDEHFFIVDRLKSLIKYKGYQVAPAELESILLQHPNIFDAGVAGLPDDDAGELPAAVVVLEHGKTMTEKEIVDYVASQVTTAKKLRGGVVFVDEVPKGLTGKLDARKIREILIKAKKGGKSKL

In the case of `CN1CCCC1=O`, the outcome in experiment [1], in experiment [2] and in [3] was inactive.

Turning to `CC=Cc1ccc(O)c(OC)c1`, the compound was called inactive in [1]. The AC50 in experiment [2] was 50 µM (active); in experiment [3], 19.3 µM (active).

On to `CCCc1cc(=O)[nH]c(=S)[nH]1`, for which the result in [4], in experiment [5], in experiment [6], in experiment [1], in [3] and in experiment [7] was inactive.

Regarding `CC1=C(/C=C/C(C)=C/C=C/C(C)=C/CO)C(C)(C)CCC1`, the compound was classed as inactive in [1], in experiment [8] and in [7]. For the same compound, the AC50 was 72.2 µM (active) in experiment [2] and 79.8 µM (active) in experiment [3].

Take `CCCCC(CC)COC(=O)CC(C(=O)OCC(CC)CCCC)S(=O)(=O)O` (centres undefined): the compound was called inactive in experiment [4], in experiment [5] and in [7]. Also, the AC50 in experiment [1] was 13.1 µM (active); in [2] it was 88.4 µM (active); in experiment [3], 85.2 µM (active); in experiment [8], 67.3 µM (active).

Take `Cc1cccc(C)c1O`: the outcome in experiment [1], in [3], in experiment [8] and in [9] was inactive.

Regarding `CCOc1ccc2c(c1)C(C)=CC(C)(C)N2`, the call in experiment [1], in experiment [8] and in [9] was inactive. The results for the AC50 in experiment [2] and in experiment [3] were 79.8 µM (active) and 89.5 µM (active), respectively.

With `CN[C@H]1CC[C@@H](c2ccc(Cl)c(Cl)c2)c2ccc(S(N)(=O)=O)cc21`, the AC50 is 10.7 µM (active) in experiment [1], 15.2 µM (active) in experiment [2], 15.7 µM (active) in [3] and 10.9 µM (active) in experiment [8].

In the case of `Cc1oc(-c2ccccc2)nc1CCOc1cccc2c1ccn2CCC(=O)O`, the outcome in experiment [1], in experiment [8] and in experiment [7] was inactive. Moreover, the AC50 was 68.8 µM (active) in experiment [2] and 65.7 µM (active) in [3].

Regarding `COc1ccc(C)cc1N`, the compound was called inactive in experiment [1], in experiment [2], in experiment [3] and in experiment [8].

Regarding `Cc1ccc(N(C)C)cc1`, the compound was called inactive in experiment [1], in experiment [2] and in [3].
